Positions count from the first letter of the chain named.
Key:
Assay in all cases: PBM; 200 nM protein, PBS
Details in all cases: dsDNA, one strand shown
HOXB4 [1] = target: HOXB4 (Homo sapiens, UniProt P17483 148-234)
HOXB9 [2] = target: HOXB9 (Homo sapiens, UniProt P17482 171-250, T197M)
PRRX1 [3] = target: PRRX1 (Homo sapiens, UniProt P54821 80-166, F113S)
HOXB6 [4] = target: HOXB6 (Homo sapiens, UniProt P17509 132-218, K202E)
HOXB4 [5] = target: HOXB4 (Homo sapiens, UniProt P17483 148-234, V174I)
ALX3 = ALX3 (Homo sapiens, UniProt O95076 139-225, N203Q)
HESX1 = HESX1 (Homo sapiens, UniProt Q9UBX0 95-180, F115L)
PRRX1 [6] = target: PRRX1 (Homo sapiens, UniProt P54821 80-166)
VENTX [7] = target: T1, VENTX (Homo sapiens, UniProt O95231 78-163, R121Q)
T1 sequence: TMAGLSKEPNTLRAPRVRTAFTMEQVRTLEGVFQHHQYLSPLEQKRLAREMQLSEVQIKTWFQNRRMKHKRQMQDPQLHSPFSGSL

HOXA4 [8] = target: HOXA4 (Homo sapiens, UniProt Q00056 201-287, W262R)
VENTX [9] = target: T2, VENTX (Homo sapiens, UniProt O95231 78-163)
T2 sequence: T1 sequence with Q44R

VENTX [10] = target: T3, VENTX (Homo sapiens, UniProt O95231 78-163, Y115F)
T3 sequence: T1 sequence with Y38F, Q44R

HOXA2 [11] = target: HOXA2 (Homo sapiens, UniProt O43364 129-215, R185T)
HOXA4 [12] = target: HOXA4 (Homo sapiens, UniProt Q00056 201-287, R217L)
MSX2 [13] = target: MSX2 (Homo sapiens, UniProt P35548 130-214, R199I)
HOXA2 [14] = target: HOXA2 (Homo sapiens, UniProt O43364 129-215, R185K)
HOXA4 [15] = target: HOXA4 (Homo sapiens, UniProt Q00056 201-287)
MSX2 [16] = target: MSX2 (Homo sapiens, UniProt P35548 130-214)
MSX2 [17] = target: MSX2 (Homo sapiens, UniProt P35548 130-214, F161Y)
HOXA2 [18] = target: HOXA2 (Homo sapiens, UniProt O43364 129-215, Y150S)
HOXA4 [19] = target: HOXA4 (Homo sapiens, UniProt Q00056 201-287, W262F)
HOXA2 [20] = target: HOXA2 (Homo sapiens, UniProt O43364 129-215)
HOXC9 [21] = target: HOXC9 (Homo sapiens, UniProt P31274 178-260, K195R)
HOXA7 [22] = target: HOXA7 (Homo sapiens, UniProt P31268 116-202)
HOXC10 [23] = target: HOXC10 (Homo sapiens, UniProt Q9NYD6 254-340)
HOXB9 [24] = target: HOXB9 (Homo sapiens, UniProt P17482 171-250)
HOXC9 [25] = target: HOXC9 (Homo sapiens, UniProt P31274 178-260)
HOXD13 [26] = target: HOXD13 (Homo sapiens, UniProt P35453 263-343, T313R)
HOXC9 [27] = target: HOXC9 (Homo sapiens, UniProt P31274 178-260, R193K)
HOXD13 [28] = target: HOXD13 (Homo sapiens, UniProt P35453 263-343)
HOXC10 [29] = target: HOXC10 (Homo sapiens, UniProt Q9NYD6 254-340, K271E)
VAX1 [30] = target: VAX1 (Homo sapiens, UniProt Q5SQQ9 86-172)
HOXD13 [31] = target: HOXD13 (Homo sapiens, UniProt P35453 263-343, T313A)
HOXB9 [32] = target: HOXB9 (Homo sapiens, UniProt P17482 171-250, R186Q)
HOXC9 [33] = target: HOXC9 (Homo sapiens, UniProt P31274 178-260, R222W)
VAX1 [34] = target: VAX1 (Homo sapiens, UniProt Q5SQQ9 86-172, T142I)
HOXA7 [35] = target: HOXA7 (Homo sapiens, UniProt P31268 116-202, W177C)
VAX1 [36] = target: VAX1 (Homo sapiens, UniProt Q5SQQ9 86-172, K157R)
HOXB6 [37] = target: HOXB6 (Homo sapiens, UniProt P17509 132-218)
Sequence of HOXB6 (Homo sapiens, UniProt P17509 132-218) (P17509 132-218): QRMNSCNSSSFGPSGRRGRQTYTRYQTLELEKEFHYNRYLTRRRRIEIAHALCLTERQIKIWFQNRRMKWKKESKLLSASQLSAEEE

Sequence of HOXB9 (Homo sapiens, UniProt P17482 171-250, T197M) (P17482 171-250 T197M): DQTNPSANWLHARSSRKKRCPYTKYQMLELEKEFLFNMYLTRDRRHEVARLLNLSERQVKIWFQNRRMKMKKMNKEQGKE
Sequence of HOXB6 (Homo sapiens, UniProt P17509 132-218, K202E) (P17509 132-218 K202E): as the sequence (P17509 132-218) above, with K71E counted along it
Sequence of HOXB4 (Homo sapiens, UniProt P17483 148-234) (P17483 148-234): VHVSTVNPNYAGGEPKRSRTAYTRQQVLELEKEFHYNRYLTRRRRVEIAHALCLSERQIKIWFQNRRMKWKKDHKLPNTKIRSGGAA
Sequence of HOXB4 (Homo sapiens, UniProt P17483 148-234, V174I) (P17483 148-234 V174I): as the sequence (P17483 148-234) above, with V27I counted along it
Sequence of HOXA4 (Homo sapiens, UniProt Q00056 201-287, W262F) (Q00056 201-287 W262F): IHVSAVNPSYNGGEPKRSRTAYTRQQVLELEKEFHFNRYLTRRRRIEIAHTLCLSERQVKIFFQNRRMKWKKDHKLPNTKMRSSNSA
Sequence of HOXA4 (Homo sapiens, UniProt Q00056 201-287) (Q00056 201-287): as the sequence (Q00056 201-287 W262F) above, with F62W counted along it
Sequence of HOXA4 (Homo sapiens, UniProt Q00056 201-287, R217L) (Q00056 201-287 R217L): as the sequence (Q00056 201-287 W262F) above, with R17L, F62W counted along it
Sequence of HOXA4 (Homo sapiens, UniProt Q00056 201-287, W262R) (Q00056 201-287 W262R): as the sequence (Q00056 201-287 W262F) above, with F62R counted along it
Sequence of VAX1 (Homo sapiens, UniProt Q5SQQ9 86-172, T142I) (Q5SQQ9 86-172 T142I): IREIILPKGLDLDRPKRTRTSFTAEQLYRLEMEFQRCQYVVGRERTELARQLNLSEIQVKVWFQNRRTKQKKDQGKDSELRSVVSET
Sequence of HOXA2 (Homo sapiens, UniProt O43364 129-215) (O43364 129-215): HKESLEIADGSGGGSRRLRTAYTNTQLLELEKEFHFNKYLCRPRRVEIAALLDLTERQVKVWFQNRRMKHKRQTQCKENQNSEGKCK
Sequence of HOXB9 (Homo sapiens, UniProt P17482 171-250, R186Q) (P17482 171-250 R186Q): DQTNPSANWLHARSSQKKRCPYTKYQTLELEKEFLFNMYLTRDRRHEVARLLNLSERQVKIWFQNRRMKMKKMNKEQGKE
Sequence of VAX1 (Homo sapiens, UniProt Q5SQQ9 86-172, K157R) (Q5SQQ9 86-172 K157R): as the sequence (Q5SQQ9 86-172 T142I) above, with I57T, K72R counted along it
Sequence of HOXA2 (Homo sapiens, UniProt O43364 129-215, R185K) (O43364 129-215 R185K): as the sequence (O43364 129-215) above, with R57K counted along it
Sequence of HOXA2 (Homo sapiens, UniProt O43364 129-215, Y150S) (O43364 129-215 Y150S): as the sequence (O43364 129-215) above, with Y22S counted along it
Sequence of HOXA2 (Homo sapiens, UniProt O43364 129-215, R185T) (O43364 129-215 R185T): as the sequence (O43364 129-215) above, with R57T counted along it
Sequence of VAX1 (Homo sapiens, UniProt Q5SQQ9 86-172) (Q5SQQ9 86-172): as the sequence (Q5SQQ9 86-172 T142I) above, with I57T counted along it
Sequence of HOXA7 (Homo sapiens, UniProt P31268 116-202) (P31268 116-202): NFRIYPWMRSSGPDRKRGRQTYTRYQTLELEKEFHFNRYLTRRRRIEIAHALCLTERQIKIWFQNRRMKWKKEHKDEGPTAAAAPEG
Sequence of HOXA7 (Homo sapiens, UniProt P31268 116-202, W177C) (P31268 116-202 W177C): as the sequence (P31268 116-202) above, with W62C counted along it
Sequence of HOXD13 (Homo sapiens, UniProt P35453 263-343, T313R) (P35453 263-343 T313R): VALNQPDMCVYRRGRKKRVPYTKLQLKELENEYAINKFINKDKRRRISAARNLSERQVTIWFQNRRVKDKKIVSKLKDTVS
Sequence of HESX1 (Q9UBX0 95-180 F115L): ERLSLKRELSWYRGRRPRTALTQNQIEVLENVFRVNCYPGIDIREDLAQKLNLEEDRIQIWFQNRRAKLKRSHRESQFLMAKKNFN
Sequence of PRRX1 (Homo sapiens, UniProt P54821 80-166, F113S) (P54821 80-166 F113S): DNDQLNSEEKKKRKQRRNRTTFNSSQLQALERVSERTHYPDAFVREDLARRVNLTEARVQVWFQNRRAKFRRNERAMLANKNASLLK
Sequence of HOXC9 (Homo sapiens, UniProt P31274 178-260) (P31274 178-260): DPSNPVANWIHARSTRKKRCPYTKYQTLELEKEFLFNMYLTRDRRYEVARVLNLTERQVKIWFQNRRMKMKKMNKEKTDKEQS
Sequence of HOXC9 (Homo sapiens, UniProt P31274 178-260, K195R) (P31274 178-260 K195R): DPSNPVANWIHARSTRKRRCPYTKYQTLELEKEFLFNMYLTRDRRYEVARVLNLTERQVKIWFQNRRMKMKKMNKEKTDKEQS
Sequence of MSX2 (Homo sapiens, UniProt P35548 130-214, F161Y) (P35548 130-214 F161Y): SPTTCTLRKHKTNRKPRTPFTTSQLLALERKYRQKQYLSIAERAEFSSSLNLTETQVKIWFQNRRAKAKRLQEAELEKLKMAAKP
Sequence of HOXC9 (Homo sapiens, UniProt P31274 178-260, R193K) (P31274 178-260 R193K): as the sequence (P31274 178-260) above, with R16K counted along it
Sequence of HOXB9 (Homo sapiens, UniProt P17482 171-250) (P17482 171-250): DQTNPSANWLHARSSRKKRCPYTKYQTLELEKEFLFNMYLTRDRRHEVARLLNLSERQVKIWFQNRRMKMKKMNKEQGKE
Sequence of MSX2 (Homo sapiens, UniProt P35548 130-214, R199I) (P35548 130-214 R199I): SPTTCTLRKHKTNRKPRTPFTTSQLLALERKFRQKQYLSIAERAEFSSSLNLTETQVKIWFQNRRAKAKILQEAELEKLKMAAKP
Sequence of MSX2 (Homo sapiens, UniProt P35548 130-214) (P35548 130-214): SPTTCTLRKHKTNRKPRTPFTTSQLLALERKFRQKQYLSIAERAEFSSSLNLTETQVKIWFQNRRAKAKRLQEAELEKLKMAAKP
Sequence of ALX3 (O95076 139-225 N203Q): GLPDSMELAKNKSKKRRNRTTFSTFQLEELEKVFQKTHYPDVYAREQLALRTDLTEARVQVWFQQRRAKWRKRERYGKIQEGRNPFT
Sequence of HOXC10 (Homo sapiens, UniProt Q9NYD6 254-340) (Q9NYD6 254-340): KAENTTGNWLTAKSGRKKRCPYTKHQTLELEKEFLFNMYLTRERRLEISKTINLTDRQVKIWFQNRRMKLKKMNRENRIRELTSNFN
Sequence of HOXC9 (Homo sapiens, UniProt P31274 178-260, R222W) (P31274 178-260 R222W): as the sequence (P31274 178-260) above, with R45W counted along it
Sequence of PRRX1 (Homo sapiens, UniProt P54821 80-166) (P54821 80-166): as the sequence (P54821 80-166 F113S) above, with S34F counted along it
Sequence of HOXD13 (Homo sapiens, UniProt P35453 263-343, T313A) (P35453 263-343 T313A): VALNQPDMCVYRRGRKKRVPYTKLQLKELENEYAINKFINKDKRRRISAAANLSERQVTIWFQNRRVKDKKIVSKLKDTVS
Sequence of HOXD13 (Homo sapiens, UniProt P35453 263-343) (P35453 263-343): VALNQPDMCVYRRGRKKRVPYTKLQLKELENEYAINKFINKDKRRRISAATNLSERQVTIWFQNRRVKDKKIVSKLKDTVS
Sequence of HOXC10 (Homo sapiens, UniProt Q9NYD6 254-340, K271E) (Q9NYD6 254-340 K271E): as the sequence (Q9NYD6 254-340) above, with K18E counted along it

ATTATTAA
binding signal (HOXB4 [1]): 12.9 upbm affinity estimate (log intensity, higher = more binding, comparable within an allelic series) | binding signal (HOXB9 [2]): 10 upbm affinity estimate (log intensity, higher = more binding, comparable within an allelic series) | binding signal (PRRX1 [3]): 11 upbm affinity estimate (log intensity, higher = more binding, comparable within an allelic series) | binding signal (HOXB6 [4]): 10.1 upbm affinity estimate (log intensity, higher = more binding, comparable within an allelic series) | binding signal (HOXB4 [5]): 13.6 upbm affinity estimate (log intensity, higher = more binding, comparable within an allelic series) | binding signal (ALX3): 8.56 upbm affinity estimate (log intensity, higher = more binding, comparable within an allelic series) | binding signal (HESX1): 7.79 upbm affinity estimate (log intensity, higher = more binding, comparable within an allelic series) | binding signal (PRRX1 [6]): 13.2 upbm affinity estimate (log intensity, higher = more binding, comparable within an allelic series)

GCCGCCGC
binding signal (HOXB4 [1]): 7.18 upbm affinity estimate (log intensity, higher = more binding, comparable within an allelic series) | binding signal (VENTX [7]): 7.93 upbm affinity estimate (log intensity, higher = more binding, comparable within an allelic series) | binding signal (HOXA4 [8]): 9.6 upbm affinity estimate (log intensity, higher = more binding, comparable within an allelic series) | binding signal (VENTX [9]): 7.88 upbm affinity estimate (log intensity, higher = more binding, comparable within an allelic series) | binding signal (VENTX [10]): 7.83 upbm affinity estimate (log intensity, higher = more binding, comparable within an allelic series) | binding signal (HOXA2 [11]): 6.96 upbm affinity estimate (log intensity, higher = more binding, comparable within an allelic series) | binding signal (HOXA4 [12]): 9.61 upbm affinity estimate (log intensity, higher = more binding, comparable within an allelic series) | binding signal (HOXB4 [5]): 7.39 upbm affinity estimate (log intensity, higher = more binding, comparable within an allelic series) | binding signal (MSX2 [13]): 9.4 upbm affinity estimate (log intensity, higher = more binding, comparable within an allelic series) | binding signal (HOXA2 [14]): 9.77 upbm affinity estimate (log intensity, higher = more binding, comparable within an allelic series) | binding signal (HOXA4 [15]): 9.67 upbm affinity estimate (log intensity, higher = more binding, comparable within an allelic series) | binding signal (MSX2 [16]): 9.37 upbm affinity estimate (log intensity, higher = more binding, comparable within an allelic series) | binding signal (MSX2 [17]): 9.42 upbm affinity estimate (log intensity, higher = more binding, comparable within an allelic series) | binding signal (HOXA2 [18]): 10.3 upbm affinity estimate (log intensity, higher = more binding, comparable within an allelic series) | binding signal (HOXA4 [19]): 9.69 upbm affinity estimate (log intensity, higher = more binding, comparable within an allelic series) | binding signal (HOXA2 [20]): 6.9 upbm affinity estimate (log intensity, higher = more binding, comparable within an allelic series)

CCCATTAA
binding signal (HOXB4 [1]): 13 upbm affinity estimate (log intensity, higher = more binding, comparable within an allelic series) | binding signal (VENTX [7]): 12.1 upbm affinity estimate (log intensity, higher = more binding, comparable within an allelic series) | binding signal (HOXB9 [2]): 10.1 upbm affinity estimate (log intensity, higher = more binding, comparable within an allelic series) | binding signal (HOXA4 [8]): 10.4 upbm affinity estimate (log intensity, higher = more binding, comparable within an allelic series) | binding signal (HOXC9 [21]): 12.9 upbm affinity estimate (log intensity, higher = more binding, comparable within an allelic series) | binding signal (VENTX [9]): 13.1 upbm affinity estimate (log intensity, higher = more binding, comparable within an allelic series) | binding signal (HOXA7 [22]): 11.8 upbm affinity estimate (log intensity, higher = more binding, comparable within an allelic series) | binding signal (HOXC10 [23]): 12.2 upbm affinity estimate (log intensity, higher = more binding, comparable within an allelic series) | binding signal (VENTX [10]): 12 upbm affinity estimate (log intensity, higher = more binding, comparable within an allelic series) | binding signal (HOXB6 [4]): 9.99 upbm affinity estimate (log intensity, higher = more binding, comparable within an allelic series) | binding signal (HOXA2 [11]): 12.5 upbm affinity estimate (log intensity, higher = more binding, comparable within an allelic series) | binding signal (HOXA4 [12]): 11.9 upbm affinity estimate (log intensity, higher = more binding, comparable within an allelic series) | binding signal (HOXB9 [24]): 12.2 upbm affinity estimate (log intensity, higher = more binding, comparable within an allelic series) | binding signal (HOXB4 [5]): 13.5 upbm affinity estimate (log intensity, higher = more binding, comparable within an allelic series) | binding signal (HOXC9 [25]): 12.9 upbm affinity estimate (log intensity, higher = more binding, comparable within an allelic series) | binding signal (HOXD13 [26]): 10.6 upbm affinity estimate (log intensity, higher = more binding, comparable within an allelic series) | binding signal (HOXC9 [27]): 12.9 upbm affinity estimate (log intensity, higher = more binding, comparable within an allelic series) | binding signal (HOXA2 [14]): 13.1 upbm affinity estimate (log intensity, higher = more binding, comparable within an allelic series) | binding signal (HOXD13 [28]): 11.8 upbm affinity estimate (log intensity, higher = more binding, comparable within an allelic series) | binding signal (HOXA4 [15]): 13.7 upbm affinity estimate (log intensity, higher = more binding, comparable within an allelic series) | binding signal (HOXC10 [29]): 12.2 upbm affinity estimate (log intensity, higher = more binding, comparable within an allelic series) | binding signal (VAX1 [30]): 12.9 upbm affinity estimate (log intensity, higher = more binding, comparable within an allelic series) | binding signal (HOXD13 [31]): 11.5 upbm affinity estimate (log intensity, higher = more binding, comparable within an allelic series) | binding signal (HOXB9 [32]): 12 upbm affinity estimate (log intensity, higher = more binding, comparable within an allelic series) | binding signal (HOXC9 [33]): 10.9 upbm affinity estimate (log intensity, higher = more binding, comparable within an allelic series) | binding signal (VAX1 [34]): 12.5 upbm affinity estimate (log intensity, higher = more binding, comparable within an allelic series) | binding signal (HOXA2 [18]): 10.7 upbm affinity estimate (log intensity, higher = more binding, comparable within an allelic series) | binding signal (HOXA7 [35]): 8.83 upbm affinity estimate (log intensity, higher = more binding, comparable within an allelic series) | binding signal (HOXA4 [19]): 11.1 upbm affinity estimate (log intensity, higher = more binding, comparable within an allelic series) | binding signal (HOXA2 [20]): 12.1 upbm affinity estimate (log intensity, higher = more binding, comparable within an allelic series) | binding signal (VAX1 [36]): 12.6 upbm affinity estimate (log intensity, higher = more binding, comparable within an allelic series) | binding signal (HOXB6 [37]): 12.3 upbm affinity estimate (log intensity, higher = more binding, comparable within an allelic series)

TCCATTAA
binding signal (HOXB4 [1]): 13 upbm affinity estimate (log intensity, higher = more binding, comparable within an allelic series) | binding signal (VENTX [7]): 11.7 upbm affinity estimate (log intensity, higher = more binding, comparable within an allelic series) | binding signal (HOXB9 [2]): 9.97 upbm affinity estimate (log intensity, higher = more binding, comparable within an allelic series) | binding signal (HOXA4 [8]): 10.5 upbm affinity estimate (log intensity, higher = more binding, comparable within an allelic series) | binding signal (HOXA7 [22]): 11.2 upbm affinity estimate (log intensity, higher = more binding, comparable within an allelic series) | binding signal (HOXB6 [4]): 9.96 upbm affinity estimate (log intensity, higher = more binding, comparable within an allelic series) | binding signal (HOXA4 [12]): 11.9 upbm affinity estimate (log intensity, higher = more binding, comparable within an allelic series) | binding signal (HOXB4 [5]): 13.6 upbm affinity estimate (log intensity, higher = more binding, comparable within an allelic series) | binding signal (HOXA4 [15]): 13.7 upbm affinity estimate (log intensity, higher = more binding, comparable within an allelic series) | binding signal (VAX1 [30]): 12.8 upbm affinity estimate (log intensity, higher = more binding, comparable within an allelic series) | binding signal (HOXB9 [32]): 11.5 upbm affinity estimate (log intensity, higher = more binding, comparable within an allelic series) | binding signal (VAX1 [34]): 12.2 upbm affinity estimate (log intensity, higher = more binding, comparable within an allelic series) | binding signal (HOXA7 [35]): 8.72 upbm affinity estimate (log intensity, higher = more binding, comparable within an allelic series) | binding signal (HOXA4 [19]): 11.4 upbm affinity estimate (log intensity, higher = more binding, comparable within an allelic series) | binding signal (VAX1 [36]): 12.2 upbm affinity estimate (log intensity, higher = more binding, comparable within an allelic series) | binding signal (HOXB6 [37]): 11.7 upbm affinity estimate (log intensity, higher = more binding, comparable within an allelic series)
